# Compounds with a hit are over-represented: about 5.4% of the library has one in this group of screens.
# GAA850 FXN act = frataxin GAA850 promoter activation | AID 540364 | hit rate 0.56% among 360,000 | activation, % at 6 µM | HEK293 lucGAA850 FXN promoter luciferase reporter, 24 h; percent of 10 µM SAHA response;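 active = activation above the average of all compounds screened plus 3 SD, cutoff fixed separately per campaign, cut at about 7.5% in these data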;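 also: 0% = DMSO wells and 100% = 10 µM SAHA wells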
# DAX1 inh = inhibitors of human orphan nuclear receptor DAX1 (NR0B1). P51843. hit rate 0.99% among 340,000. inhibition, % at 6.75 µM. HEK293 Gal4-DAX1 luciferase reporter, luminescence. AID 504766;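 active = inhibition above the mean over all tested compounds plus 3 SD, cut at about 4.2% in these data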;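 also: 0% = DAX1-transfected cells with DMSO and 100% = empty-vector control cells with DMSO; inhibition shows as a rise in luminescence from relieved DAX1 repression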
# Target sequence (P51843 207-470 limits assumed): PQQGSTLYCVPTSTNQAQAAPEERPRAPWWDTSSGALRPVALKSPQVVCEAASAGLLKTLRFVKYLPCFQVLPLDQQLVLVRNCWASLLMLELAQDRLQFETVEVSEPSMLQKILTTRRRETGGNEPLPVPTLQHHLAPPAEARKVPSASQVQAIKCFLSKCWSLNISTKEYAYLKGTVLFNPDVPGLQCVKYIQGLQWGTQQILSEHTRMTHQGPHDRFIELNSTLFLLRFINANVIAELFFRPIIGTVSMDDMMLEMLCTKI
# AHR act = activators of human aryl hydrocarbon receptor | activation, % at 5 µM | hit rate 2.5% among 320,000 | AHR-responsive luciferase reporter cells, luminescence | AID 2796 | P35869; in the data active = activation above about 47%;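 also: 0% = vehicle wells and 100% = reference agonist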
# HSF1 activator = increases HSF-1 driven luciferase reporter signal; NIH3T3-HGL HSF-1 luciferase reporter, MG132, 8 h; 100% = twice DMSO control signal; activation, % at 9 µM; hit rate 1.7% among 300,000; AID 504408;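 active = mean replicate activation of at least 50% with a set share of replicates each reaching 50%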;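 also: 0% = median of the neutral control wells and 100% = twice that signal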
# HSF1 inh = HSF1 inhibition; NIH3T3-HGL HSE-luciferase, MG132-induced, luminescence 8 h; stronger effect = lower value; activity change, negative = inhibition, % at 7.5 µM (by protocol); hit rate 0.77% among 300,000; AID 2098;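 active = more than half of replicate wells show activity change below -50%, luminescence cut by over half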;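 also: luciferase reports HSF-1 transcriptional activity via heat shock element; 0% = median of DMSO wells and -100% = zero luminescence signal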
# Starred values were filed as active, the others as inactive; ? = inconclusive; . = not tested or not shown.
SMILES,GAA850 FXN act,DAX1 inh,AHR act,HSF1 activator,HSF1 inh
COc1ccccc1CN(C)C[C@@H]1OCc2cnnn2CCCC(=O)N([C@H](C)CO)C[C@H]1C,-3,4.2*,.,.,.
O=C(Nc1ccc(Cl)c([N+](=O)[O-])c1)c1ccncc1,0,-1,10,-3,-8
Cc1c(/C(O)=C2/C(=O)C(=O)N(Cc3cccnc3)C2c2ccccn2)cnn1-c1ccccc1 (centres undefined),-13,-2,0,-80,-76*
CCOC(=O)c1cc(C#N)c(NCc2ccccc2)nc1C,1,0,1,-78,-72*
Cc1cccn2c(=O)c3cc(C(=O)NC4CCCC4)c(=N)n(CC4CCCO4)c3nc12 (centres undefined),2,0,55*,8,-8
CC(C)NC(=O)NC(=O)COC(=O)c1ccc([N+](=O)[O-])cc1Cl,0,0,2,-2,0
Cc1ccc2c(c1)N(CC(=O)NC1CCCCCC1)C(=O)c1cccnc1O2,0,-1,0,13,-5
CCOC(=O)CNS(=O)(=O)c1ccc(S(=O)(=O)NC2CC2)cc1,2,0,2,3,0
COCCNC(=O)C(c1ccc(Cl)cc1)N(Cc1ccco1)C(=O)CCC(=O)Nc1ccccn1 (centres undefined),0,8.8*,-5,30,-1
CC(C)(C)OC(=O)NC1CC2CCCC(C1)N2Cc1ccccc1 (centres undefined),-1,1,.,19,1
COc1ccccc1NC(=O)C(C)OC(=O)Cc1ccsc1 (centres undefined),0,2,.,.,.
Cc1ccc(C(=O)CC2(O)C(=O)N(CCc3ccccc3)c3ccc(Br)cc32)o1 (centres undefined),-3,-1,22,22,4
COC1OC(CO)C(N(C)C(C)=O)C1O (centres undefined),0,4.8*,.,.,.
Cc1ccc(S(=O)(=O)N(C)C)cc1NC(=O)COC(=O)c1c(-c2ccccc2)noc1C,0,-2,2,10,14
Cc1ccc(S(=O)(=O)NN=Cc2c(O)ccc3ccccc23)cc1,3,0,.,.,.
O=C1CC(N2CCC(c3nc4ccccc4[nH]3)CC2)C(=O)N1c1ccccc1F (centres undefined),0,0,1,177*,124
CC(/C=C1\SC(=S)N(CCCC(=O)Nc2ccc(C(=O)O)cc2)C1=O)=C\c1ccccc1,-4,0,-4,61*,11
O=c1[nH]c(N/N=C\c2ccc3c(c2)OCO3)nc2ccccc12,1,3,57*,?,28
CCO[C@@H]1OC(C(N)=O)=C[C@H](c2ccc3c(c2)OCO3)[C@H]1CCCO,2,-1,7,3,-3
Oc1ccc(Nc2nc3ccccc3nc2Nc2ccc(O)cc2)cc1,-16,-1,-15,-86,-86*
C/C(=N\NC(=O)c1ccccc1F)c1ccc(C#N)cc1,4,4.5*,-8,49,16
C=CCc1c(C)nc(C)nc1N/N=C/c1ccc([N+](=O)[O-])cc1,-2,0,78*,9,0
Cc1ccc(CC(=O)Nc2nnc(-c3ccc(F)cc3)o2)c(C)c1,1,0,1,12,2
CC(=O)Nc1ccc(Nc2nc(C)cc(C)n2)cc1,1,1,6,-9,-5
CCOC(=O)N1CCN(C(=O)CCCN2C(=O)CSc3nc(C)cc(C)c32)CC1,2,3,0,17,12
SMILES,GAA850 FXN act,DAX1 inh,AHR act,HSF1 activator,HSF1 inh
COc1ccc(C(=O)Nc2ccccc2C(=O)Nc2cccnc2)cc1,6,0,44,24,9
Cc1cc(C)nc(SC/C=C/c2ccccc2)n1,1,2,7,-10,-3
COC(=O)c1ccccc1NC1=C/C(=N\S(=O)(=O)c2cccs2)c2ccccc2C1=O,-7,-1,88*,40,33
O=C(/C=C/c1ccccc1)NCC1(c2ccccc2)CCOCC1,0,5.0*,3,10,5
Brc1cc2c(cc1-c1nc3ccccc3s1)OCO2,2,0,53*,22,-8
CCOc1c(Br)cc(/C=C2/SC(=O)N(CC(=O)N3CCCC3)C2=O)cc1OC,-1,1,1,15,0
COc1ccc(OC)c(C(=O)Cn2c3[n+](c4ccc(C(F)(F)F)cc42)CCCCC3)c1,1,0,-1,7,3
COc1oc(-c2ccccc2)nc1C(F)(F)F,-1,4.3*,1,-1,10
COC(=O)c1ccc(Cn2nnc3ccccc32)cc1,0,2,-1,5,8
Cc1ccc(C(=O)Nc2cccc(C(F)(F)F)c2)cc1Nc1ccccn1,3,0,50*,-29,-14
NC(=O)Cn1cc(C(=O)COc2ccccc2)c2ccccc21,.,.,75*,3,-4

# Compound activity deposited in PubChem BioAssay by several laboratories.
